Screening results deposited in PubChem BioAssay by several laboratories.
PRMT1 inh: PRMT1 methyltransferase inhibitors, primary screen, biochemical, fluorescence polarization. recombinant PRMT1, activity-based probe fluorescence polarization. inhibition, % at 2.79 µM. hit rate 1.3% among 370,000;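 active = inhibition above about 21% made by adding two undisclosed values, limit read from the data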
TLR4-MyD88 BLA: inhibitors of TLR4-MyD88 association in cells, primary screen, cell-based, HeLa CL3-4, BLA complementation, FRET ratio | inhibition, % at 8.4 µM | AID 861, 2007 | hit rate 0.18% among 200,000 | HeLa CL3-4 TLR4/MyD88 BLA complementation; in the data active = inhibition above about 25%;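 note: 0% = vehicle and 100% = reference inhibitor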
ABHD5 PLIN5 PPI: ABHD5-PLIN5 interaction inhibitors, primary screen, cell lysate, split luciferase complementation, luminescence; Perilipin-5 (Homo sapiens) + 1-acylglycerol-3-phosphate O-acyltransferase ABHD5 (Homo …; Split G. princeps luciferase complementation, 4 h; inhibition, % at 4 µM; hit rate 0.78% among 360,000; AID 602281, 2012;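 active = inhibition above the mean inhibition across every tested compound plus 3 SD, cut at about 22% in these data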;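 note: 0% = DMSO only wells and the 100% control is not disclosed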
TLR9-MyD88 inh: inhibitors of TLR9-MyD88 association in cells, primary screen, cell-based, CHO, BLA complementation, fluorescence; Toll-like receptor 9 (Homo sapiens) + Myeloid differentiation primary response protein …; CCF4 FRET ratio; inhibition, % at 4.98 µM; hit rate 0.21% among 340,000;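 active = inhibition above the mean over all tested compounds plus 3 SD, cut at about 21% in these data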;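 note: 0% = DMSO only wells and 100% = clavulanate BLA inhibitor control wells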
Granule exo inh: LAMP-1 surface exposure blockers, TALL-104 cells – cell-based, flow cytometry, MLPCN library, primary screen. TALL-104 LAMP-1 surface exposure; cells stimulated with thapsigargin and PMA. inhibition, % at 10 µM. hit rate 0.66% among 360,000. AID 651702, 2012;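 active = inhibition above about 55%, limit read from the data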
NOD2-RIPK2 inh: NOD2-RIPK2 binding disruptors in cells, primary screen, fluorescence, CHO cells, BLA complementation. CCF4 ratio. inhibition, % at 4.98 µM. hit rate 0.38% among 360,000. Receptor-interacting serine/threonine-protein kinase 2 (Homo sapiens), O43353. AID 624267, 2012; in the data active = inhibition above about 21%;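 note: 0% = vehicle only and 100% = reference blocker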
ABHD5-PLIN5 conf: ABHD5-PLIN5 interaction inhibitors, confirmation, biochemical, luminescence; inhibition, % at 4 µM; hit rate 67% among 2,200; AID 651612, 2012; shares compounds with ABHD5 PLIN5 PPI; in the data active = inhibition above about 23%;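 note: 0% = DMSO vehicle wells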
HNF4 split-luc: HNF4 dimerization inhibitors, counter-screen for ABHD5-PLIN5 interaction inhibitor project, biochemical, split-luciferase complementation, luminescence; inhibition, % at 4 µM; hit rate 77% among 2,200; AID 651674, 2012; shares compounds with ABHD5 PLIN5 PPI;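 active = mean inhibition across replicate wells exceeding the computed hit threshold, cut at about 13% in these data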;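 note: light from luciferase halves that rejoin when HNF4 fusion proteins dimerize; 0% = DMSO only wells and the 100% control is not given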
Target sequence (P41235 whole entry, looked up, the tested form may be a part): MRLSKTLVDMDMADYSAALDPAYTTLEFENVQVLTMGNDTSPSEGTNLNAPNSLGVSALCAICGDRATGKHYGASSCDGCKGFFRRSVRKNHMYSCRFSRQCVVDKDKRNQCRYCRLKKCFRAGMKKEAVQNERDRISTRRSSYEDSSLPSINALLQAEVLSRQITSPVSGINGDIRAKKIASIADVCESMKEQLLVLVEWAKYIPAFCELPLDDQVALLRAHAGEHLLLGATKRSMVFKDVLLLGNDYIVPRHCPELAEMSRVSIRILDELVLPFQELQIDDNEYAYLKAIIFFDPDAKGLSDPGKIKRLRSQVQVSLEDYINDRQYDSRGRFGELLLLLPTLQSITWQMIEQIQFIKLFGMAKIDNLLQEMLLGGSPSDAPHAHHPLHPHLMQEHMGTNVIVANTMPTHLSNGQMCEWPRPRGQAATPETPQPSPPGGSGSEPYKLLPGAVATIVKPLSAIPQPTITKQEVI
* hit, by the source's call; . = not tested or not shown. This is a sample that favours compounds with a hit; in the whole collection about 2.6% have one here.

SMILES	PRMT1 inh	TLR4-MyD88 BLA	ABHD5 PLIN5 PPI	TLR9-MyD88 inh	Granule exo inh	NOD2-RIPK2 inh	ABHD5-PLIN5 conf	HNF4 split-luc
CCCCOc1ccc(C(=O)NCCN2CCC(n3c(=O)[nH]c4ccccc43)CC2)cc1	-2.2	.	11.0	.	17.8	-15.3	.	.
O=[N+]([O-])c1ccc(Nc2nc(N/N=C/c3cccc(F)c3)nc(N3CCCC3)n2)cc1	3.0	0.5	-2.2	-6.5	2.3	-4.7	.	.
C=CCN1[C@@H](CC(C)C)COc2cccc(N3CCSCC3)c2S1(=O)=O	-1.7	.	.	.	.	.	.	.
CC(=O)/C(=C/c1ccccc1)C(=O)Nc1ccccc1C	-6.6	-0.3	39.0*	2.1	3.6	-15.1	86.4*	71.2*
NC(=O)COc1ccc(C(=O)/C=C2/C(=O)Nc3ccccc32)cc1	16.0	.	53.9*	0.4	5.0	5.8	55.5*	88.9*
COc1cc(/C=C/C(=O)c2ccc(C)cc2)ccc1OCC#N	-0.1	9.7	45.0*	6.8	-0.2	-8.7	72.4*	54.3*
O=C(C=Cc1ccccc1F)c1ccccc1	5.1	.	68.7*	.	-2.1	2.6	86.7*	79.0*
COc1cc(/C=N/N=C(N)N)ccc1OCc1ccc(Cl)cc1	-2.9	3.4	23.6*	0.5	13.0	-2.0	8.2	6.4
CC(C)(C)c1ccc(/C=C/C(=O)c2ccc(NC3=NCCCS3)cc2)cc1	0.4	4.7	50.4*	4.0	12.4	-4.5	57.4*	38.3*
COc1ccc(C(C(=O)NC(C)(C)C)n2c(-c3ccc(=O)[nH]c3)nc3ccccc32)cc1 (configuration not stated)	-0.8	.	4.6	.	2.0	-2.1	.	.
C=CCN1C(=O)[C@@H](CC(=O)NCCCOC)[C@]2(C(=O)OC)CCCCC=C12	-4.9	.	.	.	.	.	.	.
COc1ccc(N2C(=O)C3C4C=CC(c5ccccc5)(C3C2=O)C2C(=O)N(c3ccc(OC)cc3)C(=O)C42)cc1 (configuration not stated)	-2.5	5.6	-2.9	-8.7	-0.2	-11.3	.	.
CCCCCn1cc(CCC(=O)Nc2ccc(N(C)c3ccccn3)cc2)c2ccccc21	-1.9	.	.	.	.	.	.	.
O=C(Oc1ccccc1/C=C\C(=O)c1cc2ccccc2o1)c1cccc(F)c1	6.4	8.6	32.4*	-6.0	55.4	5.6	98.8*	94.6*
CCN(CC)CCNC(=O)CSc1c2c(nc3cc(Cl)ccc13)CCCC2	14.0	4.7	32.6*	-20.2	15.2	-5.4	46.3*	40.8*
O=S(=O)(Nc1cccc(S(=O)(=O)N2CCCC2)c1)c1ccc(F)cc1	-2.8	.	-12.2	-2.6	3.1	0.7	.	.
CCc1ccc(C=NN2CCN(Cc3ccc(C)cc3C)CC2)cc1	-5.6	.	.	.	.	.	.	.
CC(=O)Oc1ccc(OC(C)=O)c2c1CC(C)=C(C)C2	-0.2	.	30.6*	7.4	49.1	0.8	32.5*	23.9*
Cc1ccc2nc(-c3ccco3)c(Cc3cccc(F)c3)n2c1	17.4	.	56.4*	.	24.0	-14.0	10.8	19.9*
COc1ccccc1CN1Cc2ccccc2Oc2ccccc2S1(=O)=O	-5.1	.	.	.	.	.	.	.
COC(=O)C1=C(C)N(C)C(=NCc2ccccc2)NC1CCc1ccccc1 (configuration not stated)	-4.3	.	.	.	.	.	.	.
CCCCNC(=O)c1cc(-c2ccccc2)sc1N	11.2	.	0.7	.	-4.0	-12.6	.	.
O=[N+]([O-])/C=C/c1cn(Cc2ccc(F)cc2)c2ccccc12	-1.2	-10.3	56.8*	13.3	12.1	2.1	92.5*	68.0*
O=C(NC1CCCC1)[C@@H]1CCCN1C(=O)[C@@H](NS(=O)(=O)c1ccc(F)cc1F)C1CCCCC1	5.0	.	.	.	.	.	.	.
COC(=O)c1ccc(/C=C/C(=O)c2ccc(OC)cc2)cc1	2.0	-16.6	8.2	2.8	-5.0	0.5	.	.
SMILES	PRMT1 inh	TLR4-MyD88 BLA	ABHD5 PLIN5 PPI	TLR9-MyD88 inh	Granule exo inh	NOD2-RIPK2 inh	ABHD5-PLIN5 conf	HNF4 split-luc
C[C@@H]1C[C@H]2[C@@H](C)C(=O)N3[C@H](c4ccccc4)[C@H](C)C[C@H]3[C@@H](C)C(=O)N2[C@@H]1c1ccccc1	1.1	.	.	.	.	.	.	.
CC(=O)N(c1nc2ccccc2s1)N1C(=O)c2ccccc2C1=O	3.4	.	.	.	.	.	.	.
CC(C)(C)NC(=O)COc1ccc2oc3c(c2c1)CCCC3	-2.3	.	10.7	-2.8	1.8	-1.5	.	.
CN(C)CCOC1(Cc2ccc(F)cc2)CCC(C(C)(C)C)CC1 (configuration not stated)	0.6	.	25.2*	2.0	29.2	10.9	32.7*	5.0
Cc1cccc(NC(=O)CNC(=O)[C@H](CCc2ccccc2)NC(=O)[C@H]2O[C@@H](n3cnc4c(N)ncnc43)[C@H](O)[C@@H]2O)c1C	3.6	.	.	.	.	.	.	.
CC(C)(C)OC(=O)N1CCCC(C(=O)Nc2ccc(C(=O)NC3CC3)cc2)C1 (configuration not stated)	1.7	.	35.2*	3.5	5.9	7.2	2.3	5.2
O=C(/C=C/c1c(F)cccc1Cl)c1ccc(O)cc1	-2.8	.	38.6*	1.6	3.2	-4.6	45.6*	47.5*
CCOC(=O)[C@]12CCCCC/C=C\1N(CCc1ccc(Cl)cc1)C(=O)[C@H]2CC(=O)NCc1ccc(OC)c(OC)c1	-2.2	.	.	.	.	.	.	.
O=C1CC(c2ccco2)Cc2nc(N3CCc4ccccc4C3)ncc21 (configuration not stated)	11.7	-2.4	27.5*	5.5	0.6	1.4	19.7	23.2*
Cc1ccc(-c2cc(C(=O)N/N=C/C(Br)=C/c3ccccc3)n[nH]2)o1	8.2	-16.9	26.5*	0.3	16.2	-7.8	13.8	39.1*
O=C(C=Cc1ccc(OCc2ccccc2)cc1)c1c(F)cccc1F	-4.1	.	.	.	.	.	.	.
CC(C)(C)NC(=O)C(c1cccc2ccccc12)n1c(=O)c(-c2ccco2)nc2ccccc21 (configuration not stated)	21.7*	.	67.3*	.	-3.5	13.8	68.8*	13.3*
C=CC[C@]12CC=CC(=O)[C@@]1(O)O[C@H](c1ccc(OC)c(OC)c1)[C@H]2C	0.8	.	27.0*	-5.2	-5.1	-15.8	50.0*	35.9*
C[C@@H]1CN([C@H](C)CO)C(=O)c2c(c3ccccc3n2C)-c2ccccc2CO[C@@H]1CN(C)C(=O)CCN(C)C	2.4	.	.	.	.	.	.	.
